# This is one part of a sample in which the strongest signals are shown more often than they occur.
# B1: CREG (Mus musculus), O88668 (protein)
# chain: MAARAPELARSLLAALLAPALVALLVSPASGRGGRDHGDWDVDRRLPPLPPREDGPRVARFVTHVSDWGSLATISTIKEVRGWPFADIISISDGPPGEGTGEPYMYLSPLQQAVSDLQENPEATLTMSLAQTVYCRNHGFDPQSPLCVHIMMSGTVTKVNKTEEDYARDSLFVRHPEMKHWPSSHNWFFAKLKISRIWVLDYFGGPKVVTPEEYFNVTLQ
# Legend:
# Assay in all cases: glycan array binding signal (z-score within array); higher = stronger binding
# Conditions in all cases: glycan notation: IUPAC condensed, linker removed
# [1] = target: Fuc(a1-2)Gal6S(b1-4)GlcNAc
# Summary of the method: (§1)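 Columns mapping to the same glycan were averaged after glycan names were converted to IUPAC-condensed notation. The data come from 3228 arrays in the Consortium for Functional Glycomics database, limited to those with an available protein sequence. Binding is reported as a within-array Z-score averaged across arrays of one protein sequence and across linkers.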
# [2] = target: Fuc(a1-2)[Gal(a1-3)]Gal(b1-4)GlcNAc(b1-2)Man(a1-3)[Fuc(a1-2)[Gal(a1-3)]Gal(b1-4)GlcNAc(b1-2)Man(a1-6)]Man(b1-4)GlcNAc(b1-4)GlcNAc
# Summary of the method: as §1
# [3] = target: Fuc(a1-2)[GalNAc(a1-3)]Gal(b1-4)Glc
# Summary of the method: as §1
# [4] = target: Fuc(a1-3)[Gal(b1-4)]GlcNAc(b1-4)Gal(b1-4)[Fuc(a1-3)]GlcNAc
# Summary of the method: as §1
# [5] = target: Gal(a1-3)Gal(b1-3)GlcNAc(b1-2)Man(a1-3)[Gal(a1-3)Gal(b1-3)GlcNAc(b1-2)Man(a1-6)]Man(b1-4)GlcNAc(b1-4)GlcNAc
# Summary of the method: as §1
# Gal(b1-3)Gal = target: Gal(b1-3)Gal
# Summary of the method: as §1
# [6] = target: Gal(b1-3)Gal(b1-4)GlcNAc(b1-2)Man(a1-3)[Gal(b1-3)Gal(b1-4)GlcNAc(b1-2)Man(a1-6)]Man(b1-4)GlcNAc(b1-4)GlcNAc
# Summary of the method: as §1
# [7] = target: Gal(b1-3)[Fuc(a1-4)]GlcNAc(b1-2)Man(a1-3)[Gal(b1-3)[Fuc(a1-4)]GlcNAc(b1-2)Man(a1-6)]Man(b1-4)GlcNAc(b1-4)GlcNAc
# Summary of the method: as §1
# [8] = target: Gal(b1-4)GalNAc(a1-3)[Fuc(a1-2)]Gal(b1-4)GlcNAc
# Summary of the method: as §1
# [9] = target: Gal(b1-4)GlcNAc(b1-2)Man(a1-3)Man(b1-4)GlcNAc(b1-4)GlcNAc
# Summary of the method: as §1
# Gal3S(b1-3)GalNAc = target: Gal3S(b1-3)GalNAc
# Summary of the method: as §1
# Gal3S(b1-4)GlcNAc6S = target: Gal3S(b1-4)GlcNAc6S
# Summary of the method: as §1
# Gal3S6S(b1-4)GlcNAc = target: Gal3S6S(b1-4)GlcNAc
# Summary of the method: as §1
# Gal3S6S(b1-4)GlcNAc6S = target: Gal3S6S(b1-4)GlcNAc6S
# Summary of the method: as §1
# [10] = target: GlcNAc(b1-2)Gal(b1-3)GalNAc
# Summary of the method: as §1
# [11] = target: GlcNAc(b1-2)Man(a1-3)[GlcNAc(b1-2)Man(a1-6)]Man(b1-4)GlcNAc(b1-4)GlcNAc
# Summary of the method: as §1
# [12] = target: GlcNAc(b1-2)Man(a1-3)[GlcNAc(b1-2)Man(a1-6)]Man(b1-4)GlcNAc(b1-4)[Fuc(a1-6)]GlcNAc
# Summary of the method: as §1
# [13] = target: GlcNAc(b1-3)Gal(b1-3)GalNAc
# Summary of the method: as §1
# [14] = target: GlcNAc(b1-3)[GlcNAc(b1-4)][GlcNAc(b1-6)]GlcNAc
# Summary of the method: as §1
# [15] = target: GlcNAc(b1-3)[GlcNAc(b1-6)]Gal(b1-4)GlcNAc
# Summary of the method: as §1
# GlcNAc(b1-6)GalNAc = target: GlcNAc(b1-6)GalNAc
# Summary of the method: as §1
# Kdn(a2-3)Gal(b1-3)GalNAc = target: Kdn(a2-3)Gal(b1-3)GalNAc
# Summary of the method: as §1
# [16] = target: Neu5Ac(a2-3)Gal(b1-3)GalNAc(b1-3)Gal(a1-4)Gal(b1-4)Glc
# Summary of the method: as §1
# [17] = target: Neu5Ac(a2-3)Gal(b1-3)[Fuc(a1-4)]GlcNAc
# Summary of the method: as §1
# [18] = target: Neu5Ac(a2-3)Gal(b1-4)GlcNAc6S
# Summary of the method: as §1
# [19] = target: Neu5Ac(a2-3)Gal(b1-4)[Fuc(a1-3)]GlcNAc(b1-3)GalNAc
# Summary of the method: as §1
# [20] = target: Neu5Ac(a2-3)Gal(b1-4)[Fuc(a1-3)]GlcNAc(b1-6)[Neu5Ac(a2-3)Gal(b1-3)]GalNAc
# Summary of the method: as §1
# [21] = target: Neu5Ac(a2-6)Gal(b1-4)GlcNAc(b1-3)Gal(b1-4)GlcNAc
# Summary of the method: as §1
# [22] = target: Neu5Ac(a2-6)GlcNAc(b1-4)GlcNAc(b1-4)GlcNAc
# Summary of the method: as §1
# Neu5Ac(a2-8)Neu5Ac = target: Neu5Ac(a2-8)Neu5Ac
# Summary of the method: as §1
# [23] = target: Neu5Gc(a2-3)Gal(b1-3)[Fuc(a1-4)]GlcNAc
# Summary of the method: as §1
binder,measurement,setting,value
B1,glycan array binding signal (z-score),[1],-0.138
same,glycan array binding signal (z-score),[2],2.76
same,glycan array binding signal (z-score),[3],0.375
same,glycan array binding signal (z-score),[4],2.95
same,glycan array binding signal (z-score),[5],3.49
same,glycan array binding signal (z-score),Gal(b1-3)Gal,0.033
same,glycan array binding signal (z-score),[6],0.416
same,glycan array binding signal (z-score),[7],6.79
same,glycan array binding signal (z-score),[8],0.494
same,glycan array binding signal (z-score),[9],-0.442
same,glycan array binding signal (z-score),Gal3S(b1-3)GalNAc,0.036
same,glycan array binding signal (z-score),Gal3S(b1-4)GlcNAc6S,0.604
same,glycan array binding signal (z-score),Gal3S6S(b1-4)GlcNAc,1.52
same,glycan array binding signal (z-score),Gal3S6S(b1-4)GlcNAc6S,2.03
same,glycan array binding signal (z-score),[10],-0.651
same,glycan array binding signal (z-score),[11],0.15
same,glycan array binding signal (z-score),[12],3.8
same,glycan array binding signal (z-score),[13],3.22
same,glycan array binding signal (z-score),[14],2.23
same,glycan array binding signal (z-score),[15],-0.627
same,glycan array binding signal (z-score),GlcNAc(b1-6)GalNAc,-0.035
same,glycan array binding signal (z-score),Kdn(a2-3)Gal(b1-3)GalNAc,0.66
same,glycan array binding signal (z-score),[16],-0.096
same,glycan array binding signal (z-score),[17],-0.737
same,glycan array binding signal (z-score),[18],1.38
same,glycan array binding signal (z-score),[19],3.4
same,glycan array binding signal (z-score),[20],4.66
same,glycan array binding signal (z-score),[21],0.227
same,glycan array binding signal (z-score),[22],0.386
same,glycan array binding signal (z-score),Neu5Ac(a2-8)Neu5Ac,-0.211
same,glycan array binding signal (z-score),[23],-0.132

# Source: the supplement of paper PMC8728848
